Measurements published in paper PMC5540273 (PLoS ONE, 2017).

Legend:
Details in all cases: concentration: 1 μM, replicates: in singlicate; n = 1
DYRK1B = test system: DYRK1B
DYRK2 = test system: DYRK2
EGFR = test system: EGFR
EIF2AK1 = test system: EIF2AK1
EPHA1 = test system: EPHA1
EPHA2 = test system: EPHA2
EPHA3 = test system: EPHA3
EPHA4 = test system: EPHA4
EPHA5 = test system: EPHA5
EPHA6 = test system: EPHA6
EPHA7 = test system: EPHA7
EPHA8 = test system: EPHA8
EPHB1 = test system: EPHB1
EPHB2 = test system: EPHB2
EPHB3 = test system: EPHB3
EPHB4 = test system: EPHB4
EPHB6 = test system: EPHB6
ERBB2 = test system: ERBB2
ERBB3 = test system: ERBB3
ERBB4 = test system: ERBB4
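Also: KINOMEscan kinase panel screen.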

Structure (SMILES) | %Inh (DYRK1B) [%] | %Inh (DYRK2) [%] | %Inh (EGFR) [%] | %Inh (EIF2AK1) [%] | %Inh (EPHA1) [%] | %Inh (EPHA2) [%] | %Inh (EPHA3) [%] | %Inh (EPHA4) [%] | %Inh (EPHA5) [%] | %Inh (EPHA6) [%] | %Inh (EPHA7) [%] | %Inh (EPHA8) [%] | %Inh (EPHB1) [%] | %Inh (EPHB2) [%] | %Inh (EPHB3) [%] | %Inh (EPHB4) [%] | %Inh (EPHB6) [%] | %Inh (ERBB2) [%] | %Inh (ERBB3) [%] | %Inh (ERBB4) [%]
Cc1occc1-c1ncc(OC[C@@H](N)Cc2c[nH]c3ccccc23)cc1-c1ccc2[nH]nc(C)c2c1.O=C(O)C(F)(F)F [GSK682037] | 0 | 26 | 94.3 | 0 | 0 | 9 | 29 | 0 | 0 | 49 | 6 | 39 | 10 | 0 | 17 | 14 | 0 | 81 | 0 | 47
CCCCc1nn2ncccc2c1-c1ccnc(Nc2ccc(N3CCN(C)CC3)cc2)n1 [GW684941] | 20 | 3 | 81 | 0 | 88 | 42 | 9 | 29 | 0 | 40 | 0 | 73 | 65 | 26 | 18 | 62 | 97.7 | 69 | 72 | 66
CC(C)(C)c1ccc2nccc(Nc3cccc(O)c3)c2c1 [GW856795] | 48 | 51 | 63 | 0 | 74 | 18 | 21 | 18 | 37 | 18 | 0 | 56 | 22 | 17 | 57 | 37 | 3 | 88 | 44 | 37
CN(C)Cc1ccc(-c2ccc3c(Nc4ccc(Oc5ccccn5)cc4)ccnc3c2)o1 [GW567148] | 0 | 0 | 53 | 0 | 79 | 1 | 0 | 60 | 0 | 53 | 0 | 13 | 0 | 0 | 30 | 0 | 97.4 | 45 | 98.9 | 0
C[C@@H]1CC[C@@H](C(=O)Nc2ccccc2)CN1c1cc(-c2ccc3c(N)n[nH]c3c2)nc(N)n1 [GSK2286062] | 0 | 3 | 43 | 0 | 1 | 17 | 2 | 0 | 0 | 0 | 0 | 4 | 5 | 0 | 0 | 10 | 14 | 44 | 0 | 0
COc1cccc(-c2ccc3c(NC(=O)C4CC4)n[nH]c3n2)c1 [SB-710903] | 0 | 73 | 20 | 5 | 20 | 0 | 0 | 20 | 0 | 23 | 16 | 30 | 0 | 24 | 24 | 16 | 48 | 51 | 0 | 36
c1ccc(-c2n[nH]cc2Nc2ccnc3ccccc23)nc1 [GW694077] | 100 | 90 | 15 | 0 | 0 | 0 | 0 | 4 | 0 | 0 | 11 | 21 | 18 | 0 | 1 | 0 | 0 | 0 | 4 | 0
Nc1ncc(-c2ccc3nccc(-c4ccncc4)c3c2)cc1S(=O)(=O)N1CCOCC1 [GSK1627798] | 0 | 21 | 18 | 0 | 4 | 4 | 0 | 0 | 0 | 5 | 4 | 15 | 1 | 0 | 3 | 3 | 36 | 0 | 0 | 0
O=C(Nc1cccc(-c2nn3ncccc3c2-c2ccnc(Nc3ccccc3)n2)c1)c1c(F)cccc1F [GSK198271] | 100 | 26 | 100 | 52 | 42 | 10 | 4 | 0 | 0 | 8 | 5 | 19 | 18 | 11 | 1 | 6 | 63 | 95.2 | 80 | 100
COc1cccc(NC(=O)NC2CCN(c3ccnc(Nc4cc(OC)c(OC)c(OC)c4)n3)C2)c1 (stereo not shown) [GSK1379763] | 15 | 4 | 12 | 0 | 6 | 0 | 0 | 0 | 0 | 0 | 6 | 4 | 11 | 8 | 0 | 7 | 94.3 | 0 | 0 | 30
COc1cc(Nc2nccc(-c3c(-c4cccc(NC(=O)c5c(F)cccc5F)c4)nn4ccccc34)n2)cc(OC)c1OC [GSK323521] | 0 | 0 | 38 | 39 | 12 | 16 | 0 | 0 | 21 | 3 | 15 | 20 | 14 | 9 | 1 | 8 | 71 | 6 | 0 | 12
COc1cc(Nc2nccc(N3CCC(NC(=O)c4cc5ccccc5s4)C3)n2)cc(OC)c1OC (stereo not shown) [GSK1379760] | 33 | 19 | 45 | 0 | 3 | 9 | 0 | 7 | 0 | 5 | 4 | 17 | 6 | 26 | 5 | 15 | 61 | 6 | 12 | 0
COCCOCCOc1cc2ncc3c4ccc(C#N)cc4[nH]c3c2cc1OC | 72 | 70 | 12 | 0 | 15 | 33 | 0 | 23 | 11 | 25 | 11 | 9 | 6 | 23 | 11 | 25 | 56 | 34 | 0 | 0
COc1cc2c(cc1OCCN1CCNCC1)ncc1c3ccc(C#N)cc3[nH]c21 | 63 | 73 | 26 | 0 | 3 | 3 | 0 | 1 | 2 | 0 | 0 | 0 | 0 | 2 | 0 | 0 | 55 | 4 | 0 | 28
Nc1ncnc2c1nc(-c1ccccc1)n2-c1ccccc1 [SKF-97293] | 6 | 25 | 7 | 20 | 22 | 0 | 0 | 30 | 13 | 28 | 0 | 7 | 15 | 0 | 29 | 10 | 16 | 14 | 43 | 0
O=C(O)C(F)(F)F.O=C(O)C(F)(F)F.O=c1[nH]ccc2nc(N[C@@H]3CCCNC3)nc(Nc3ccc(S(=O)(=O)N4CCOCC4)cc3)c12 [GSK2177277] | 0 | 59 | 45 | 21 | 25 | 28 | 98.9 | 57 | 32 | 62 | 58 | 39 | 31 | 0 | 15 | 21 | 30 | 2 | 45 | 12
Cl.c1ccc(-c2ccc3c(Nc4ccc5[nH]ccc5c4)ccnc3c2)nc1 [GW440138] | 0 | 0 | 89 | 0 | 48 | 1 | 8 | 0 | 0 | 54 | 3 | 25 | 11 | 0 | 1 | 5 | 79 | 63 | 50 | 44
O=C(Nc1cccc(-c2nn3ccccc3c2-c2ccnc(Nc3cccc(F)c3)n2)c1)c1c(F)ccc(F)c1Cl [GSK357952] | 0 | 11 | 100 | 39 | 5 | 0 | 0 | 25 | 0 | 15 | 11 | 19 | 6 | 0 | 4 | 8 | 48 | 82 | 0 | 76
Cc1ccc(S(=O)(=O)Nc2ccc(Nc3nccc(Nc4cccc5[nH]ncc45)n3)cc2)cc1 [GSK581271] | 0 | 12 | 42 | 0 | 66 | 21 | 0 | 13 | 0 | 0 | 12 | 30 | 29 | 0 | 3 | 26 | 31 | 14 | 0 | 39
COc1ccc(Nc2nccc(NCCNC(=O)c3cc4ccccc4s3)n2)cc1 [GSK1379896] | 0 | 5 | 19 | 0 | 0 | 8 | 0 | 0 | 0 | 0 | 0 | 3 | 16 | 0 | 5 | 0 | 0 | 4 | 0 | 0
